Results on 54 molecules are retold here after PubChem BioAssay AID1030 (National Center for Advancing Translational Sciences (NCATS), 2008).

Out of some 220,000 compounds screened, about 16,000 (7.3%) were called active. Inconclusive results (about 25%) are left out. This is one part of a sample in which actives are shown more often than they occur. Unmarked numbers belong to inactive results. Calls follow the shape of the dose curve; as a rule, active = well fitted inhibition curve with a large enough effect (not every such curve was filed as active); inconclusive = small, poorly fitted or top-dose-only effect, or another doubt; inactive = no such curve, though single readings can be large or run the other way.
Potency is read from the fitted curve at half-maximal effect.

Aldehyde dehydrogenase 1A1 (Homo sapiens), sequence (P00352 whole entry, looked up): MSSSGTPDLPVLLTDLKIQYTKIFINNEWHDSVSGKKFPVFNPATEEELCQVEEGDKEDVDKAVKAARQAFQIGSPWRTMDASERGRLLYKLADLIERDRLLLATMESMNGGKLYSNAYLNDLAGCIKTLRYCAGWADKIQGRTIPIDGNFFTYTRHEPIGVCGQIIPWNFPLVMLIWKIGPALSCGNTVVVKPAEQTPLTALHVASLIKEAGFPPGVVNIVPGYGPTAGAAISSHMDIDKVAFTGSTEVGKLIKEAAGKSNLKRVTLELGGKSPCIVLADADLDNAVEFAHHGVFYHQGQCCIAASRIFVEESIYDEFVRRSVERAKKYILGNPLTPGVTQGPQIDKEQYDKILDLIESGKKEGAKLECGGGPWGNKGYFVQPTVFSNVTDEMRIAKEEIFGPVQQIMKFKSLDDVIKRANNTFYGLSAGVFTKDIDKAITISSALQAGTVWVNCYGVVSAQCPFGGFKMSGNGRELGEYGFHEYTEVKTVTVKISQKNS

This assay concerns the target Aldehyde dehydrogenase 1A1 (Homo sapiens) (UniProt P00352). The assay can be described thus: qHTS Assay for Inhibitors of Aldehyde Dehydrogenase 1 (ALDH1A1).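 As to activity, negative = inhibition: plate controls were no enzyme wells and a reference inhibitor.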 The conditions noted are these: Purified ALDH1A1, NADH fluorescence, propionaldehyde substrate; series mostly up to 75.3 µM; activity, negative = inhibition: at the top concentration. A general note: In qHTS, concentration-response curves come from the screen itself.
As for `COCc1c(N)c(C)nc(Cl)c1C#N`, the “activity, negative = inhibition” value was -6.47%.
Still for that read-out and setting: as for `O=C(N/N=C/c1ccc([N+](=O)[O-])cc1)C(=O)N1CCCC1`, the figure is -13.2%.
Regarding `CCOC(=O)C1CCN(C(=O)Nc2ccc(Cl)cc2)CC1`, the “activity, negative = inhibition” value was 8.47%.
Take `CCOc1ccccc1/C=N/NC(=O)CNC(=O)COc1ccccc1`: the “activity, negative = inhibition” value is -5.79%.
Same read-out and setting: as for `O=C(COc1ccc(Cl)cc1)NCc1nnc(SCC(=O)NCC2CCCO2)o1` (centres undefined), the figure is 11.9%; as for `OC(COc1cccc(OCC(O)CN2CCCC2)c1)CN1CCCC1` (centres undefined), -4.35%.
Still for that read-out and setting: under `O=C(Nc1ccc(Cl)cc1)c1ccsn1` stands 5.63%.
Still for that read-out and setting: under `O=C(CN1C(=O)NC2(CCCCCC2)C1=O)NCc1cccs1` stands -0.321%; under `CC(C)(C)N(Cc1ccccc1)C(=O)COC(=O)CCc1c[nH]c2ccccc12`, -11.5%; under `O=C(OCC(=O)N1CCN(C(=O)c2ccco2)CC1)c1ccccc1Cc1ccccc1`, -7.91%.
Take `Cc1ccc(C(=O)N2CCN(S(=O)(=O)N3CCOCC3)CC2)cc1`: the “activity, negative = inhibition” value was 4.89%.
As to `Cc1ccc(NC(=O)c2ccccn2)cc1S(=O)(=O)N1CCOCC1`, the “activity, negative = inhibition” value is -1.07%.
Still for that read-out and setting: under `CCOC(=O)CN1CCC(c2ccccc2)CC1` stands 4.28%; under `O=C(N/N=C/c1ccc2c(c1)OCO2)c1ccc(Cn2cc([N+](=O)[O-])cn2)o1`, -3.18%.
Regarding `CN(C)c1cc[n+](Cc2ccccc2)cc1`, the “activity, negative = inhibition” value was 20.6%.
On the same count and under the same terms, as for `O=C(CCSc1ccccc1)N1CCN(c2ccccc2F)CC1`, the figure is -54.1%.
Consider `CCc1ccc(NC(=O)Nc2ccncc2)cc1`, for which the “activity, negative = inhibition” value was -2.72%.
Turning to `COc1ccccc1NC(=O)/C=C/C(N)=O`, the Potency is 28.2 µM (active).
As for `COc1ccc(OC)c(C(c2nnnn2C(C)(C)C)N2CCc3ccccc3C2)c1` (centres undefined), the “activity, negative = inhibition” value was -4.68%.
On the same count and under the same terms, as for `CN1CCN(C(CNS(=O)(=O)c2cccs2)c2cccnc2)CC1` (centres undefined), the figure is -6.14%.
Take `COc1ccc(C=Nc2cccc3ncccc23)cc1`: the Potency was 17.8 µM (active).
For `Cn1c(=O)c2c(nc(OCc3cccnc3)n2Cc2ccccc2)n(C)c1=O`, the Potency is 10 µM (active).
Take `O=C(NCCc1ccco1)c1nn(Cc2ccccc2)c(=O)c2ccccc12`: the Potency was 17.8 µM (active).
With `Cc1ccc(COc2ccc(C(=O)NN)cc2)cc1`, the Potency is 1 µM (active).
On to `Oc1ccc(CNc2ccccc2O)cc1`, for which the Potency was 3.98 µM (active).
Regarding `Cc1cc(-c2ccc(/C=N/n3cnnc3)o2)c([N+](=O)[O-])cc1C`, the Potency was 10 µM (active).
With `O=C(CN1CCN(c2ccc(O)cc2)CC1)Nc1cc(S(=O)(=O)N2CCOCC2)ccc1Cl`, the Potency is 25.1 µM (active).
Turning to `CCn1c(O)c(N=NC(=O)c2cccc(S(=O)(=O)N3CCCCC3)c2)c2ccccc21`, the “activity, negative = inhibition” value was -4.06%.
In the case of `COc1ccc(CC(=O)N[C@@H](CCSC)c2nc3ccccc3[nH]2)cc1`, the Potency is 8.91 µM (active).
In the case of `CCc1ccc(Oc2coc3cc(OC(=O)c4cc5ccccc5oc4=O)ccc3c2=O)cc1`, the “activity, negative = inhibition” value was 1.39%.
For the molecule `CCOC(=O)C1CCN(S(=O)(=O)c2cc(F)ccc2OC)CC1`, the “activity, negative = inhibition” value is 5.21%.
The same measure, in the same setting: under `CCC(=O)c1ccc(OCC(O)Cn2nc(C)c(C(C)=O)c2C)cc1` (centres undefined) stands 6.23%.
Still for that read-out and setting: as for `N=C(N)SCc1cccc2ccccc12`, the figure is 6.99%.
With `O=C(Nc1ccc(F)c([N+](=O)[O-])c1)C1CC(=O)N(Cc2ccccc2)C1` (centres undefined), the “activity, negative = inhibition” value is 13.4%.
Same read-out and setting: under `C=C1O[C@@](CO)(n2cnc3c(N)ncnc32)[C@H](O)[C@@H]1O` stands -5.99%.
Regarding `CC(CC(=O)C1C(C)C=CCC1(C)C)NNC(N)=O` (centres undefined), the “activity, negative = inhibition” value is 6.59%.
The same measure, in the same setting: under `CCN(CC)Cc1nc2sc(C)c(C)c2c(=O)[nH]1` stands -1.29%.
Take `COCCn1c(Cc2cccn2C)nnc1SCC(=O)Nc1nccs1`: the “activity, negative = inhibition” value is -8.29%.
Take `O=S(=O)(c1cccc(C(F)(F)F)c1)N1CCN(c2cnccn2)CC1`: the “activity, negative = inhibition” value is -3.48%.
On the same count and under the same terms, under `Cc1cc2oc(=O)cc(-c3ccccc3)c2c(C)c1-c1ccc(OC(F)(F)F)cc1` stands -3.09%; under `COc1ccc(-c2nn(-c3ccccc3)cc2/C=C\C(=O)N2CCOCC2)cc1[N+](=O)[O-]`, 10.2%.
In the case of `O=C(Cc1ccccc1)NNS(=O)(=O)c1ccc([N+](=O)[O-])cc1`, the “activity, negative = inhibition” value was 15.8%.
As to `Cc1ccc(C(=O)C(=S)N2CCOCC2)cc1`, the “activity, negative = inhibition” value is 0.91%.
Same read-out and setting: as for `COCc1ccc(C(=O)N2CCc3c([nH]c4ccccc34)C2c2ccccn2)s1` (centres undefined), the figure is -0.297%.
For the molecule `C=CS(=O)c1sc(Cl)c(N2CCOCC2)c1[N+](=O)[O-]` (centres undefined), the Potency was 2 µM (active).
In the case of `CCC(C)(C)C1CCC(=NNC(=O)c2ccc(Br)o2)CC1` (centres undefined), the “activity, negative = inhibition” value was -10.7%.
Regarding `Cc1[nH][nH]c(=O)c1N=Nc1ccccc1`, the “activity, negative = inhibition” value is 8.64%.
On the same count and under the same terms, under `COc1ccc(N(C)S(=O)(=O)c2cccc3nsnc23)cc1` stands 12.9%.
For `COc1ccc(C2C(C(=O)N3CCN(c4ccc(OC)cc4)CC3)c3ccccc3C(=O)N2C)cc1` (centres undefined), the “activity, negative = inhibition” value is 8.86%.
On the same count and under the same terms, as for `NC(=O)C1(N2CCCCC2)CCN(C(=O)c2ccc(C#Cc3ccccc3)o2)CC1`, the figure is -13.8%; as for `FC(F)(F)c1cccc(Cc2noc(CN3CCC(N4CCCCC4)CC3)n2)c1`, 8.7%; as for `O=C(c1ccc(Cl)cc1)N1N=C(c2ccccn2)CC1(O)C(F)(F)F` (centres undefined), 0.0342%.
Turning to `Cc1ccc(CNC(=O)CCNS(=O)(=O)c2ccc(Br)s2)cc1`, the “activity, negative = inhibition” value was -6.51%.
Same read-out and setting: as for `COC(=O)C1=C(C)N(c2ccc(Br)cc2)C(=O)/C1=C\c1ccco1`, the figure is -6.89%.
